# Screening results from PubChem BioAssay.
# KB-3-1 tox: KB-3-1 parental cell cytotoxicity; AID 1347075; 400,000 compounds, 1.4% hits; Potency, µM (highest dose often 46.1 µM), actives largely listed as cytotoxic; KB-3-1 viability, CellTiter-Glo ATP luminescence, 72 h; further: potency means the concentration at half of the fitted maximal effect; on the % scale 0 is the no-effect control and ±100 the full control effect; nearly all actives have a fitted effect of over 60% in size
#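 Parental KB-3-1 adenocarcinoma cells in phenol-red-free DMEM with 10% FBS were pin-treated with compounds at several concentrations, incubated 72 h at 37 °C, and viability read by CellTiter-Glo luminescence; concentration-effect curves were fitted after normalization.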
# MCF10A rerep: DNA re-replication induction in MCF 10a cells; MCF 10A DNA re-replication, Hoechst nuclear intensity, 48 h; Potency, µM (highest dose often 46.1 µM), for the others: top-dose activity, positive = re-replication, actives largely listed as activators; 350,000 compounds, 2.9% hits; further: potency means the concentration at half of the fitted maximal effect; % of control where 0% means no effect; nearly all actives have a fitted effect of over 50% in size
# SW480 rereplic: DNA re-replication induction in SW480 cells. 340,000 compounds, 1.8% hits. SW480 DNA re-replication, Hoechst DNA content imaging, 48 h. Potency, µM (series often up to 46.1 µM), for the others: at the highest dose re-replication activation, actives largely listed as activators; further: potency means the concentration at half of the fitted maximal effect; % of control where 0% means no effect; nearly all actives have a fitted effect of over 55% in size
#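 Per well, 250 cells were exposed to pinned compound for 48 hr. Nuclear DNA was visualised with Hoechst (40 min, 37 C) and total object intensity recorded by fluorescence scanning.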
# KB-V1 cytotox: KB-V1 MDR subline cytotoxicity; KB-V1 MDR cells viability, CellTiter-Glo, 72 h; Potency, µM (highest dose often 46.1 µM), hits mostly cytotoxic; 400,000 compounds, 3.4% hits; AID 1347076; further: potency means the concentration at half of the fitted maximal effect; on the % scale 0 is the no-effect control and ±100 the full control effect; nearly all actives have a fitted effect of over 60% in size
#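 In this primary screen, KB-V1 cells overexpressing P-gp are incubated with library compounds (lowest to highest concentration) for 72 h at 37 degrees C before a luminescent ATP viability read.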
# KCNH2 3.1 inh: blocks the human KCNH2 3.1 channel isoform; U2OS KCNH2 3.1, thallium flux FluxOr; stronger effect = lower value; activity change, % (tested at about 1.8 µM); 340,000 compounds, 0.95% hits; AID 720553;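 active means maximum activity change below -70%; inconclusive means maximum activity change from -70% to -50%; inactive means maximum activity change above -50%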;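 further: thallium influx rate constant from kinetic fluorescence after stimulation buffer; on the % scale 0 is the no-effect control and ±100 the full control effect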
#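 We transduce U2OS cells with the mutant 3.1 virus, culture them overnight, load FluxOr with Red40 quencher for 45 min, then add stimulation buffer and read kinetically for 2 min to derive a normalized rate constant.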
# KCNH2 WT inh: blocks the wildtype human KCNH2 potassium channel; activity change, % at 1.84 µM; 340,000 compounds, 0.37% hits; U2OS, BacMam KCNH2, thallium flux FluxOr; stronger effect = lower value;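 active means maximum activity change below -70%; inconclusive means maximum activity change between -70% and -50%; inactive means maximum activity change above -50%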; further: on the % scale 0 is the no-effect control and ±100 the full control effect
#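 U2OS cells were transduced with wild-type KCNH2 virus (2.03 x 10^8 / mL) for 4 h at room temperature, then cultured overnight at 37 C. Thallium flux was read with FluxOr dye. Rate constants were normalized to DMSO controls.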
# The depositor's hits bear a star; i = inactive; ? = inconclusive; · = not tested or not shown. This is a sample that favours compounds with a hit; in the whole collection about 7.6% have one here. Unless noted, the call rests on the fitted dose curve; in most records, active means well fitted curve in the direction sought with a large enough effect; inconclusive means small, poorly fitted or top-dose-only effect, or another doubt; inactive means no such curve, though single readings can be large; an effect the other way counts as inactive or inconclusive.
SMILES,KB-3-1 tox,MCF10A rerep,SW480 rereplic,KB-V1 cytotox,KCNH2 3.1 inh,KCNH2 WT inh
Cc1ccc(S(=O)(=O)Oc2ccccc2-c2ccccc2)cc1,?,11.6µM*,11.6µM*,?,-9.8,-2.5
CCN(CC)CCn1c2ccccc2c2nc3ccc([N+](=O)[O-])cc3cc21,i,?,20.6µM*,i,6.0,3.5
Cc1cccn2c(=O)c(/C=C(\C#N)C(=O)NC3CCS(=O)(=O)C3)c(N3CCC(C)CC3)nc12 (stereo unspecified),i,5.8µM*,8.2µM*,i,-1.2,-1.9
Cc1cc(SCC(=O)N/N=C/c2ccc(O)cc2O)c(C)cc1Br,?,13.0%,?,10.3µM*,-16.8,-3.3
CC/C(=C\c1oc2cc3ccccc3cc2[n+]1CC)Nc1ccccc1,i,23.1µM*,18.4µM*,20.6µM*,-30.5,1.4
CCc1ccc(C2c3c(oc4ccc(F)cc4c3=O)C(=O)N2c2nc(C)c(C(=O)OC)s2)cc1 (stereo unspecified),i,·,·,i,·,·
COc1ccc(-c2ccc(=O)n(CC(=O)Nc3cc(OC)ccc3OC)n2)cc1,i,·,·,i,·,·
CCC/C=C/c1ccc(CN2C(C(C)C)C(=O)N(Cc3cn(CC4CCCCC4)nn3)CCS2(=O)=O)cc1 (stereo unspecified),?,·,·,?,-23.7,-11.5
c1ccc(Cn2nnc3c(NCCN4CCOCC4)ncnc32)cc1,?,10.1%,-3.8%,i,1.0,-13.0
CC(=O)Cc1nsc(NC(=O)c2oc(-c3ccccc3Cl)cc2C)n1,i,?,-1.8%,i,15.7,·
COc1ccc(Nc2ncnc3c2cnn3-c2cc(Cl)ccc2C)cc1OC,i,·,·,i,·,·
Cc1ccnc(NC(=O)N2CCN(c3cccc(C(F)(F)F)c3)CC2)c1,i,·,·,?,·,·
CSCc1nc2scc(-c3ccccc3)c2c(=O)[nH]1,i,0.7%,-2.7%,i,-92.2*,1.5
Cc1ccc(N2C(=O)C3C4C=CC(CNC(=S)N5CCN(c6cccc(C)c6)C(C)C5)(O4)C3C2=O)cc1 (stereo unspecified),?,20.6µM*,10.3µM*,?,-23.4,7.6
O=C(CNC(=O)c1ccc(Br)o1)Nc1cccc(S(=O)(=O)N2CCOCC2)c1,i,0.4%,-5.2%,i,15.1,14.6
O=C(COc1ccccc1Cl)NNC(=O)c1ccc2nc[nH]c2c1,i,-5.3%,-7.4%,i,-28.7,-6.5
CCOc1ccc(OCC)c(NC(=O)c2nnn(CC(=O)Nc3cc(C)cc(C)c3)c2N)c1,i,18.4µM*,?,i,1.2,0.6
NC1=NC(=O)/C(=C/c2ccc(-c3ccc(S(N)(=O)=O)cc3)o2)S1,i,-10.6%,-8.6%,i,13.9,0.3
COC(=O)c1cnc(NNS(=O)(=O)c2ccc(C(F)(F)F)cc2)nc1C(F)(F)F,i,-5.2%,?,i,-8.8,5.6
Cc1[nH]c2ccc(C(=O)N3CCN(c4ccccc4Cl)CC3)cc2c1C,i,?,?,i,-30.4,-78.4*
COc1cc2c(cc1OC)C(c1cc(C)ccc1C)CC(=O)N2 (stereo unspecified),i,0.651µM*,-0.1%,?,5.8,0.8
Cc1ccc(NN2C(=O)C=C(c3ccccc3)C2=O)cc1,i,8.2µM*,8.2µM*,i,-4.5,-4.5
CCc1nc2c(OCC(=O)c3ccc(F)cc3)cccn2c1N(C)C(=O)c1ccc(OC)cc1,i,·,·,i,·,·
NC(=O)C1CC2(NC(=O)NC2=O)c2cc(F)ccc2O1 (stereo unspecified),·,1.8%,3.6%,·,·,·
CC1(NC(=O)Nc2cccc(Br)c2)CCS(=O)(=O)C1 (stereo unspecified),i,0.1%,-6.4%,i,7.2,-6.3
SMILES,KB-3-1 tox,MCF10A rerep,SW480 rereplic,KB-V1 cytotox,KCNH2 3.1 inh,KCNH2 WT inh
COc1cc(Nc2ccccc2Cl)c([N+](=O)[O-])nc1[N+](=O)[O-],i,?,4.61µM*,i,1.1,8.0
CCCNC(=O)C1CC(c2ccccc2C(F)(F)F)=NO1 (stereo unspecified),i,11.7%,1.1%,i,8.9,-8.2
CN1C2C=C(N(CCc3c[nH]c4ccccc34)C(=O)c3ccc(Cl)cc3)CC1CC2 (stereo unspecified),?,9.8%,?,23.1µM*,-16.1,6.6
CN(C)CCOC(=O)CCc1ccccc1,i,0.3%,-2.2%,i,-4.9,-2.5
CC1Cc2ccccc2N1c1ncnc2nc[nH]c12 (stereo unspecified),9.2µM*,23.7%,-10.9%,i,4.0,31.5
O=C(O)CN1CCN(CC(=O)O)CCN(CC(=O)O)CCN(CC(=O)O)CC1,i,-4.4%,-7.3%,i,0.2,5.5
CC(=O)Nc1cccc(C(=O)/C=C/c2ccc(Br)cc2)c1,i,5.8µM*,20.6µM*,?,5.5,-1.3
COc1ccc(C=C2NC(=O)NC2=O)cc1O,i,·,·,i,-38.4,-5.0
COCCCNC(=O)c1ccc(Cn2c(=O)c3ccccc3n(Cc3c(C)cc(C)cc3C)c2=O)cc1,i,·,·,i,·,·
Cc1cc(C(=O)Nc2cnn(Cc3ccc(Cl)cc3Cl)c2)no1,i,13.4%,-0.8%,13µM*,5.4,-20.3
COC(=O)c1c(NC(=O)COc2ncnc3ccccc23)sc(C)c1C,i,-2.5%,-6.1%,14.6µM*,-12.9,9.3
O=C(N/N=C/c1ccco1)c1ccncc1,i,-3.7%,-13.8%,i,-12.3,-14.1
O=C(CN1CCCC1)N1CCCc2c1c(=O)oc1ccc(OCc3ccccc3)cc21,i,5.2%,?,18.4µM*,-24.9,42.4
COc1ccc(/C=N/NC(=O)c2ccccc2Cl)cc1CSc1nc2ccccc2s1,5.8µM*,0.82µM*,5.8µM*,7.31µM*,16.2,14.0
Cc1cccc(C)c1OCc1cc(C(=O)N2CC3C[C@@H]4CC2C[C@H](C3)C4)no1,i,18.4µM*,0.8%,?,9.5,-1.0
CCC(=O)Nc1cc2c3c(c1)CCN3C(=O)CC2,i,-7.4%,-0.5%,?,11.5,21.5
CC1(C(=O)Nc2cccc(Oc3ccccc3)c2)Cc2c(-c3ccccc3)ccnc2O1 (stereo unspecified),?,·,·,i,·,·
